Our source for the binding signal values is article PMC11006913.

Test in all cases: PBM; 200 nM protein, PBS
What all share (details): dsDNA, one strand shown

The target of assay [1] is T1, NKX2-4 (Homo sapiens, UniProt Q9H2Z4 175-261, P217L).
T1 sequence: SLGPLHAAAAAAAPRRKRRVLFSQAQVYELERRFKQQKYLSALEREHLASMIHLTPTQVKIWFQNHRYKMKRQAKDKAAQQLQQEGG

The target in assay [2] is T2, NKX2-4 (Homo sapiens, UniProt Q9H2Z4 175-261, T231S).
T2 sequence: T1 sequence with L43P, T57S

In assay [3] the target is T3, NKX2-4 (Homo sapiens, UniProt Q9H2Z4 175-261).
T3 sequence: T1 sequence with L43P

The target in assay [4] is T4, NKX2-4 (Homo sapiens, UniProt Q9H2Z4 175-261, R246Q).
T4 sequence: T1 sequence with L43P, R72Q

Substitutions are numbered along the chain they refer to.

With ATCGGTCC, the binding signal was 9.97 upbm affinity estimate (log intensity, higher = more binding, comparable within an allelic series) with NKX2-4 [1]; 9.94 upbm affinity estimate (log intensity, higher = more binding, comparable within an allelic series) with NKX2-4 [2]; 9.85 upbm affinity estimate (log intensity, higher = more binding, comparable within an allelic series) in the assay with NKX2-4 [3]; 9.95 upbm affinity estimate (log intensity, higher = more binding, comparable within an allelic series) with NKX2-4 [4].
In the case of GAGTGTCC, the binding signal with NKX2-4 [1] was 11.9 upbm affinity estimate (log intensity, higher = more binding, comparable within an allelic series); with NKX2-4 [2], 12.2 upbm affinity estimate (log intensity, higher = more binding, comparable within an allelic series); with NKX2-4 [3] it was 11.8 upbm affinity estimate (log intensity, higher = more binding, comparable within an allelic series); with NKX2-4 [4], 12.2 upbm affinity estimate (log intensity, higher = more binding, comparable within an allelic series).
Turning to CAAGCCAG, the binding signal with NKX2-4 [1] is 9.67 upbm affinity estimate (log intensity, higher = more binding, comparable within an allelic series); with NKX2-4 [2] it was 9.62 upbm affinity estimate (log intensity, higher = more binding, comparable within an allelic series); with NKX2-4 [3] it was 9.56 upbm affinity estimate (log intensity, higher = more binding, comparable within an allelic series); in the assay with NKX2-4 [4], 9.73 upbm affinity estimate (log intensity, higher = more binding, comparable within an allelic series).
As for GTCAAGGA, the binding signal in the assay with NKX2-4 [1] was 11.7 upbm affinity estimate (log intensity, higher = more binding, comparable within an allelic series); with NKX2-4 [2] it was 11.9 upbm affinity estimate (log intensity, higher = more binding, comparable within an allelic series); with NKX2-4 [3], 11.6 upbm affinity estimate (log intensity, higher = more binding, comparable within an allelic series); with NKX2-4 [4] it was 11.6 upbm affinity estimate (log intensity, higher = more binding, comparable within an allelic series).
For CACCCGTA, the binding signal was 9.75 upbm affinity estimate (log intensity, higher = more binding, comparable within an allelic series) in the assay with NKX2-4 [1]; 9.83 upbm affinity estimate (log intensity, higher = more binding, comparable within an allelic series) with NKX2-4 [2]; 9.77 upbm affinity estimate (log intensity, higher = more binding, comparable within an allelic series) with NKX2-4 [3]; 9.74 upbm affinity estimate (log intensity, higher = more binding, comparable within an allelic series) with NKX2-4 [4].
On to ATGCGTCC, for which the binding signal is 9.7 upbm affinity estimate (log intensity, higher = more binding, comparable within an allelic series) with NKX2-4 [1]; 9.56 upbm affinity estimate (log intensity, higher = more binding, comparable within an allelic series) with NKX2-4 [2]; 9.58 upbm affinity estimate (log intensity, higher = more binding, comparable within an allelic series) with NKX2-4 [3]; 9.59 upbm affinity estimate (log intensity, higher = more binding, comparable within an allelic series) in the assay with NKX2-4 [4].
Turning to ATACTTCA, the binding signal with NKX2-4 [1] was 12.4 upbm affinity estimate (log intensity, higher = more binding, comparable within an allelic series); in the assay with NKX2-4 [2], 12.8 upbm affinity estimate (log intensity, higher = more binding, comparable within an allelic series); with NKX2-4 [3], 12.3 upbm affinity estimate (log intensity, higher = more binding, comparable within an allelic series); with NKX2-4 [4] it was 12.8 upbm affinity estimate (log intensity, higher = more binding, comparable within an allelic series).
As to CCAGTCAC, the binding signal in the assay with NKX2-4 [1] was 9.45 upbm affinity estimate (log intensity, higher = more binding, comparable within an allelic series); with NKX2-4 [2], 9.51 upbm affinity estimate (log intensity, higher = more binding, comparable within an allelic series); with NKX2-4 [3], 9.45 upbm affinity estimate (log intensity, higher = more binding, comparable within an allelic series); in the assay with NKX2-4 [4], 9.44 upbm affinity estimate (log intensity, higher = more binding, comparable within an allelic series).
On to ACGGCCCG, for which the binding signal in the assay with NKX2-4 [1] was 9.61 upbm affinity estimate (log intensity, higher = more binding, comparable within an allelic series); with NKX2-4 [2] it was 9.59 upbm affinity estimate (log intensity, higher = more binding, comparable within an allelic series); in the assay with NKX2-4 [3], 9.62 upbm affinity estimate (log intensity, higher = more binding, comparable within an allelic series); with NKX2-4 [4] it was 9.64 upbm affinity estimate (log intensity, higher = more binding, comparable within an allelic series).
Turning to GAGTGCCA, the binding signal with NKX2-4 [1] was 12.1 upbm affinity estimate (log intensity, higher = more binding, comparable within an allelic series); in the assay with NKX2-4 [2], 12.3 upbm affinity estimate (log intensity, higher = more binding, comparable within an allelic series); in the assay with NKX2-4 [3], 11.9 upbm affinity estimate (log intensity, higher = more binding, comparable within an allelic series); with NKX2-4 [4], 12.4 upbm affinity estimate (log intensity, higher = more binding, comparable within an allelic series).
Turning to CAACCGTC, the binding signal in the assay with NKX2-4 [1] is 9.81 upbm affinity estimate (log intensity, higher = more binding, comparable within an allelic series); in the assay with NKX2-4 [2], 9.78 upbm affinity estimate (log intensity, higher = more binding, comparable within an allelic series); in the assay with NKX2-4 [3], 9.8 upbm affinity estimate (log intensity, higher = more binding, comparable within an allelic series); with NKX2-4 [4] it was 9.85 upbm affinity estimate (log intensity, higher = more binding, comparable within an allelic series).
For the sequence TCATCGAA, the binding signal with NKX2-4 [1] is 11.4 upbm affinity estimate (log intensity, higher = more binding, comparable within an allelic series); in the assay with NKX2-4 [2], 11.5 upbm affinity estimate (log intensity, higher = more binding, comparable within an allelic series); with NKX2-4 [3], 11.2 upbm affinity estimate (log intensity, higher = more binding, comparable within an allelic series); with NKX2-4 [4], 11.5 upbm affinity estimate (log intensity, higher = more binding, comparable within an allelic series).
In the case of CTAGGCCA, the binding signal in the assay with NKX2-4 [1] is 9.82 upbm affinity estimate (log intensity, higher = more binding, comparable within an allelic series); with NKX2-4 [2], 9.87 upbm affinity estimate (log intensity, higher = more binding, comparable within an allelic series); with NKX2-4 [3], 9.84 upbm affinity estimate (log intensity, higher = more binding, comparable within an allelic series); with NKX2-4 [4] it was 9.9 upbm affinity estimate (log intensity, higher = more binding, comparable within an allelic series).
In the case of GTGAAGGA, the binding signal in the assay with NKX2-4 [1] is 11.6 upbm affinity estimate (log intensity, higher = more binding, comparable within an allelic series); with NKX2-4 [2], 12 upbm affinity estimate (log intensity, higher = more binding, comparable within an allelic series); with NKX2-4 [3], 11.5 upbm affinity estimate (log intensity, higher = more binding, comparable within an allelic series); with NKX2-4 [4] it was 11.6 upbm affinity estimate (log intensity, higher = more binding, comparable within an allelic series).
Take CACGCACG: the binding signal with NKX2-4 [1] was 9.72 upbm affinity estimate (log intensity, higher = more binding, comparable within an allelic series); with NKX2-4 [2], 9.75 upbm affinity estimate (log intensity, higher = more binding, comparable within an allelic series); with NKX2-4 [3], 9.72 upbm affinity estimate (log intensity, higher = more binding, comparable within an allelic series); with NKX2-4 [4] it was 9.75 upbm affinity estimate (log intensity, higher = more binding, comparable within an allelic series).
CCGCCATA: the binding signal with NKX2-4 [1] was 9.83 upbm affinity estimate (log intensity, higher = more binding, comparable within an allelic series); with NKX2-4 [2], 9.79 upbm affinity estimate (log intensity, higher = more binding, comparable within an allelic series); with NKX2-4 [3], 9.85 upbm affinity estimate (log intensity, higher = more binding, comparable within an allelic series); with NKX2-4 [4] it was 9.84 upbm affinity estimate (log intensity, higher = more binding, comparable within an allelic series).
Turning to CAGTGACC, the binding signal is 9.77 upbm affinity estimate (log intensity, higher = more binding, comparable within an allelic series) with NKX2-4 [1]; 9.84 upbm affinity estimate (log intensity, higher = more binding, comparable within an allelic series) with NKX2-4 [2]; 9.8 upbm affinity estimate (log intensity, higher = more binding, comparable within an allelic series) with NKX2-4 [3]; 9.7 upbm affinity estimate (log intensity, higher = more binding, comparable within an allelic series) in the assay with NKX2-4 [4].
